Data from the supplement of paper PMC10646978.
A number with no mark means an inactive call.

test system: RAW-Dual (murine macrophage reporter line); test: viability score (confluency relative to resting cells, overnight) (fraction); higher = more viable, active = viable (0.7 or more); settings: modulator concentration 10 µM
How it was run: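 Confluency was the readout: RAW-Dual macrophages were imaged with IncuCyte after an overnight exposure to compound at 10 μM final. IncuCyte software produced two masks over all imaged wells. The viability score expresses confluency against resting cells, and both masks had to exceed 70% of resting cells for a compound to meet the cutoff.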

Compound	viability score
COC(=O)C1C(=O)C(=CNc2ccccc2O)C(=O)CC1(C)C (configuration not stated)	0.557
Cc1cc(OCCCOc2cccc3cccnc23)ccc1Cl	1 (active)
CN(C)CCOC(c1ccccc1)c1ccccc1.Cl	0.999 (active)
O=C(Nc1cccnc1)c1ccc(OC2CCOCC2)nc1	0.99 (active)
CCOC(=O)C1=CC2(CC)CCCN3CCc4c(n1c1ccccc41)C32 (configuration not stated)	1.03 (active)
CCOC(=O)C1=C(C)NC(C)=C(C(=O)OCC)C1c1ccc(F)cc1	0.244
CC12CCC3c4ccc(O)cc4CCC3C1CC(O)C2O (configuration not stated)	0.97 (active)
COC(CNS(=O)(=O)c1ccccc1Cl)c1cccc(F)c1 (configuration not stated)	0.995 (active)
CN(C)CCC=C1c2ccccc2Sc2ccc(Cl)cc21.Cl	0.547
CCCc1cc(=O)oc2cc(OCC(=O)OC)c(Cl)cc12	0.998 (active)
CCOC(=O)c1ccccc1NC(=O)CN(c1cc(Cl)ccc1OC)S(C)(=O)=O	1.01 (active)
Cc1c(OCC(F)(F)F)ccnc1CS(=O)c1nc2ccccc2[nH]1 (configuration not stated)	0.984 (active)
COc1cc2c3cc1Oc1cc(ccc1O)OC1c4c(cc(OC)c(O)c4Oc4ccc(cc4)CC3N(C)CC2)CCN1C (configuration not stated)	0.995 (active)
Cc1nc(Nc2ncc(C(=O)Nc3c(C)cccc3Cl)s2)cc(N2CCN(CCO)CC2)n1.O	0.492
COc1cccc(CCc2ccccc2OCC(CN(C)C)OC(=O)CCC(=O)O)c1.Cl (configuration not stated)	0.995 (active)
Nc1ccc(S(N)(=O)=O)cc1	0.994 (active)
N#Cc1nc(-c2ccc(COc3ccccc3)o2)oc1N1CCCCC1	0.981 (active)
